# In publication PMC5540273 (PLoS ONE, 2017):
# Legend:
# Conditions in all cases: concentration: 1 μM, replicates: in singlicate; n = 1
# ERK1 = test system: T1, ERK1
# T1 construct: gene MAPK3
# ERK2 = test system: T2, ERK2
# T2 construct: gene MAPK1
# ERK3 = test system: T3, ERK3
# T3 construct: gene MAPK6
# ERK4 = test system: T4, ERK4
# T4 construct: gene MAPK4
# ERK5 = test system: T5, ERK5
# T5 construct: gene MAPK7
# ERK8 = test system: T6, ERK8
# T6 construct: gene MAPK15
# ERN1 = test system: ERN1
# FAK = test system: T7, FAK
# T7 construct: gene PTK2
# FER = test system: FER
# FES = test system: FES
# 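Further: KINOMEscan kinase panel screen.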
Structure (SMILES),%Inh (ERK1) [%],%Inh (ERK2) [%],%Inh (ERK3) [%],%Inh (ERK4) [%],%Inh (ERK5) [%],%Inh (ERK8) [%],%Inh (ERN1) [%],%Inh (FAK) [%],%Inh (FER) [%],%Inh (FES) [%]
Nc1ncnc2c1nc(-c1ccccc1)n2-c1ccccc1 [SKF-97293],12,10,0,0,6,13,35,14,8,30
CCn1c(-c2nonc2N)nc2c(C#CC(C)(C)O)ncc(OCCCCN)c21.O=C(O)C(F)(F)F.O=C(O)C(F)(F)F [GSK507274],0,1,6,8,0,10,0,0,0,9
NCCCC(NC(=O)c1cc(Br)c(-c2ccnc3[nH]ccc23)s1)c1ccccc1.O=C(O)C(F)(F)F.O=C(O)C(F)(F)F (centres unmarked) [GSK1287544],12,22,0,0,0,43,22,0,0,1
CC(=O)Nc1nc2cnc(Nc3cc(NC(=O)c4cccc(C5(C#N)CC5)c4Cl)ccc3C)nc2s1,0,14,13,0,3,0,28,0,0,12
Cc1ccc(C(=O)N2CC[C@@H](O)C2)cc1-n1c(C)cc(OCc2ccc(F)cc2F)c(Br)c1=O,0,0,0,9,0,0,0,0,1,0
c1ccc(Oc2ccc(Nc3ccnc4cc(-c5ccc(CNCCN6CCOCC6)o5)ccc34)cc2)nc1 [GW567145],0,0,0,0,0,0,26,0,0,5
Clc1ccc(-c2nn3ncccc3c2-c2ccnc(Nc3ccc4c(c3)OCCO4)n2)cc1 [GW829116],0,12,3,0,0,1,0,0,0,0
Cn1cc(-c2ccc3c(c2)CCN3C(=O)Cc2cccc(Cl)c2)c2c(N)ncnc21 [GSK2606590],0,10,0,11,0,0,0,0,35,0
CCS(=O)(=O)c1ccc(OC)c(Nc2nccc(-c3c(-c4cccc(NC(=O)c5c(F)cccc5F)c4)nn4ncccc34)n2)c1 [GSK326180],0,5,13,47,0,0,22,0,22,0
Cl.Cl.NCC(C(=O)Nc1cc(Br)c(-c2ccnc3[nH]ccc23)s1)c1ccccc1 (centres unmarked) [GSK1269851],6,0,0,6,0,74,18,0,18,38
Nc1ncc(-c2ccc3nccc(-c4ccncc4)c3c2)cc1S(=O)(=O)N1CCOCC1 [GSK1627798],0,0,0,10,0,45,0,2,11,0
COc1cc(Nc2nccc(N3CCC(NC(=O)c4cc5ccccc5s4)C3)n2)cc(OC)c1OC (centres unmarked) [GSK1379760],12,9,0,0,0,0,6,0,34,0
C[C@@H]1CC[C@@H](C(=O)Nc2ccccc2)CN1c1cc(-c2ccc3c(N)n[nH]c3c2)nc(N)n1 [GSK2286062],10,0,0,28,0,0,0,0,13,12
Cc1cccc(Nc2nc(N[C@H]3CCNC3)ncc2C(N)=O)c1.Cl [GSK2197149],1,0,65,25,0,12,7,0,69,0
Oc1cc(Nc2ccnc3cc(I)ccc23)ccc1F [GW552771],0,0,0,0,0,11,0,0,11,0
COc1cc(Nc2nccc(-c3c(-c4cccc(NC(=O)c5c(F)cccc5F)c4)nn4ccccc34)n2)cc(OC)c1OC [GSK323521],25,36,0,3,0,24,2,0,14,0

Structure (SMILES),%Inh (ERK1) [%],%Inh (ERK2) [%],%Inh (ERK3) [%],%Inh (ERK4) [%],%Inh (ERK5) [%],%Inh (ERK8) [%],%Inh (ERN1) [%],%Inh (FAK) [%],%Inh (FER) [%],%Inh (FES) [%]
COc1cccc(NC(=O)NC2CCN(c3ccnc(Nc4cc(OC)c(OC)c(OC)c4)n3)C2)c1 (centres unmarked) [GSK1379763],0,0,7,25,0,0,7,0,0,8
O=C(Nc1ccccc1F)NC1CCN(c2ccnc(Nc3ccc(F)cc3)n2)CC1 [GSK1379800],3,0,20,0,0,0,0,0,15,0
O=C(NC1CCN(c2ccnc(Nc3ccc(F)cc3)n2)C1)c1cc2ccccc2s1 (centres unmarked) [GSK1379716],4,23,1,31,0,0,0,0,44,12
CN1CCN(CCCNc2nccc(-c3c(-c4ccc(F)cc4)nn4cc(C(F)(F)F)ccc34)n2)CC1 [GW621581],0,0,0,5,0,31,0,0,0,0
COc1ccc(Nc2nccc(N3CCC(NC(=O)Nc4cccc(OC)c4)C3)n2)cc1 (centres unmarked) [GSK1379742],0,0,9,0,0,36,0,0,26,9
CNC(=O)c1ccccc1Nc1nc(Nc2ccc(N3CCOCC3)cc2)ncc1Cl.Cl [GSK1576028],59,68,92,64,84,99.5,78,100,97.7,62
O=C(Nc1cccc(Oc2ccc3nc(NC(=O)C4CC4)cn3n2)c1)c1ccccc1C(F)(F)F,0,0,0,0,0,20,0,9,0,22
c1ccc(-c2n[nH]cc2Nc2ccnc3ccccc23)nc1 [GW694077],0,0,7,0,0,25,22,0,0,0
O=C(Nc1n[nH]c2cc(-c3ccoc3)ccc12)C1CC1 [SB-738481],0,0,0,0,0,84,0,7,0,5
COc1cc(Nc2ncc3c(C)nc(-c4cc5ccccc5[nH]4)n3n2)cc(OC)c1OC [GW869516],0,0,42,38,7,0,0,6,0,0
Cl.NC(=O)c1cccc(Nc2nccc(Nc3ccc(Oc4c(Cl)cccc4Cl)c(Cl)c3)n2)c1 [GW659009],0,0,0,0,0,10,12,0,0,0
CC(C)(C)c1ccc2nccc(Nc3cccc(O)c3)c2c1 [GW856795],0,0,0,0,0,0,66,0,0,0
Cc1ccc(C)c(NC(=O)NC2CCN(c3ccnc(Nc4ccc(F)cc4)n3)C2)c1 (centres unmarked) [GSK1379720],35,0,0,12,0,0,3,0,2,0
Cc1ccc(C(=O)Nc2ccc(Nc3ccnc4cc(-c5nccs5)ccc34)cc2O)cc1.Cl [GW494702],0,0,0,0,0,11,0,0,34,24
Cc1occc1-c1ncc(OC[C@@H](N)Cc2c[nH]c3ccccc23)cc1-c1ccc2[nH]nc(C)c2c1.O=C(O)C(F)(F)F [GSK682037],94.1,82,5,15,0,0,6,40,76,47
CN(C)S(=O)(=O)c1cc(-c2ccc3nccc(-c4cccc(S(N)(=O)=O)c4)c3c2)cnc1N [GSK1669921],3,0,0,0,0,40,8,0,5,14
